Data published in PubChem BioAssay AID1259339 (Broad Institute, 2017).
Values without a mark were called inactive. The source made the active and inactive calls.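 The calls were made as follows: active = fitted AC50 no higher than ten times the top tested dose (cut at about 90 µM in these data); inconclusive = flat curve with 30 to 70% signal loss, or bad fit; inactive = AC50 beyond ten times the top dose.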

test: AlphaLISA signal interference compounds, dose response, artefact control, biochemical, TruHit kit (AID 1259339); conditions: TruHit alphaLISA kit signal interference counterscreen; series mostly up to 80 µM; activity change, negative = signal loss: at the top concentration

Structure (SMILES) | activity change, negative = signal loss | AC50
O=C(NCCc1ccccc1)c1cc2cccnc2n(Cc2ccccc2)c1=O | -4.4% | –
Nc1c(C(=O)NCc2ccco2)c2nc3ccccc3nc2n1CCN1CCOCC1 | – | 56.6 µM (active)
Cc1ccc(S(=O)(=O)Cc2ccc(C(=O)N3CCC4(CC3)OCCO4)o2)cc1 | -4.38% | –
O=C(NC1(C(F)(F)F)Oc2ccc(Cl)cc2O1)N1CCC2(CC1)OCCO2 (centres undefined) | – | > 160 µM
